Results taken from PMC7862700, “An all-to-all approach to the identification of sequence-specific readers for epigenetic DNA modifications on cytosine”.

How the values were obtained:
Assay in all cases: DAPPL (digital affinity profiling via proximity ligation, sequencing); 10 mM Tris-HCl pH 7.5, 50 mM NaCl, 1 mM DTT, 4% glycerol, room temperature, 30 min; GST-TFs on glutathione beads, 16-mer random dsDNA library, 0.1% formaldehyde crosslink after washing; high values mean tight binding
Settings in all cases: protein: recombinant; tags: N-terminal GST; dsDNA, one strand shown
FLI1 = target: T1, FLI1 (Homo sapiens, UniProt Q01543 1-452)
T1 sequence: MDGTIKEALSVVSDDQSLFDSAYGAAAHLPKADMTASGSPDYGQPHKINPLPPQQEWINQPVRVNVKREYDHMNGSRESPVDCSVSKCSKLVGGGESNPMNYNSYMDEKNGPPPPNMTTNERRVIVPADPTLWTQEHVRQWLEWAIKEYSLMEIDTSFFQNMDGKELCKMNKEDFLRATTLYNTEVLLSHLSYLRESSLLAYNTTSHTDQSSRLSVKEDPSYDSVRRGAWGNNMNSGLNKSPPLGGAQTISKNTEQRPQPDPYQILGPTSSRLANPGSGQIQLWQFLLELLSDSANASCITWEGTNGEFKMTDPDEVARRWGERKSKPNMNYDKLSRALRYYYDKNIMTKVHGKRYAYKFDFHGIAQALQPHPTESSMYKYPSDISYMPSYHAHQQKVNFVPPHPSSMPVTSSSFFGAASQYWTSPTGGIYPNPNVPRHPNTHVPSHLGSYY
Method in brief: (§1)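 Human transcription factors carrying a GST fusion were produced in yeast, bound to glutathione beads, tagged with DNA barcodes and pooled together with a tag-only sample. Each pool was held with 200 nmole of a random double-stranded 16-mer DNA library in Tris/NaCl/DTT/glycerol buffer for 30 min at room temperature, then washed, crosslinked in 0.1% formaldehyde, proximity-ligated with BsaI/T4 ligase (1 h, 37 °C), PCR-amplified and sequenced on an Illumina NextSeq500. Binding signal is the read frequency of each hexamer for a given factor divided by its frequency in the tag-only sample.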

ELK1 = target: T2, ELK1 (Homo sapiens, UniProt P19419 1-428)
T2 sequence: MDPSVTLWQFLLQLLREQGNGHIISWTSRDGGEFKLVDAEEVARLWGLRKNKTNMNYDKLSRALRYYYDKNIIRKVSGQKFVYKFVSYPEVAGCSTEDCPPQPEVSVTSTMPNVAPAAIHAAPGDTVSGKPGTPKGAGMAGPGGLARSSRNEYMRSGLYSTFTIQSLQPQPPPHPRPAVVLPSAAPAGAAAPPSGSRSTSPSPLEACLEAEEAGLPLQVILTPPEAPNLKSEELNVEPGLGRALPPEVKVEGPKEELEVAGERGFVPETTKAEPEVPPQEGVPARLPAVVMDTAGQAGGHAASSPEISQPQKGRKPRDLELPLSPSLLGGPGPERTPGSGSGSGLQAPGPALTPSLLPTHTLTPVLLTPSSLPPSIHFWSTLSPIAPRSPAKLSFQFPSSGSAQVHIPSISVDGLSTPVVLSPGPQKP
Method in brief: as §1

GABPA = target: T3, GABPA (Homo sapiens, UniProt Q06546 1-454)
T3 sequence: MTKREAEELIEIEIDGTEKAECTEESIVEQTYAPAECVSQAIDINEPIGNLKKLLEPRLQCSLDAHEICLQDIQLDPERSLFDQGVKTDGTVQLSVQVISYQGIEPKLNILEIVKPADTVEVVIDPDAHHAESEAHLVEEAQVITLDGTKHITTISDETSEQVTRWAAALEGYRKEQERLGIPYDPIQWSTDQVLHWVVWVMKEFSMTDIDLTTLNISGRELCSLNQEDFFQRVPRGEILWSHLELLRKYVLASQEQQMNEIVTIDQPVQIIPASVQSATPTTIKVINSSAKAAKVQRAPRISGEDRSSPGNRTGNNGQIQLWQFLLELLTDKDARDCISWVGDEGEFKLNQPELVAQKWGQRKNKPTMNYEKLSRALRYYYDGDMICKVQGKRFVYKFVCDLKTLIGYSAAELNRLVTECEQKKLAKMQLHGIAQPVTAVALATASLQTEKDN
Method in brief: as §1

ERG = target: T4, ERG (Homo sapiens, UniProt P11308 1-479)
T4 sequence: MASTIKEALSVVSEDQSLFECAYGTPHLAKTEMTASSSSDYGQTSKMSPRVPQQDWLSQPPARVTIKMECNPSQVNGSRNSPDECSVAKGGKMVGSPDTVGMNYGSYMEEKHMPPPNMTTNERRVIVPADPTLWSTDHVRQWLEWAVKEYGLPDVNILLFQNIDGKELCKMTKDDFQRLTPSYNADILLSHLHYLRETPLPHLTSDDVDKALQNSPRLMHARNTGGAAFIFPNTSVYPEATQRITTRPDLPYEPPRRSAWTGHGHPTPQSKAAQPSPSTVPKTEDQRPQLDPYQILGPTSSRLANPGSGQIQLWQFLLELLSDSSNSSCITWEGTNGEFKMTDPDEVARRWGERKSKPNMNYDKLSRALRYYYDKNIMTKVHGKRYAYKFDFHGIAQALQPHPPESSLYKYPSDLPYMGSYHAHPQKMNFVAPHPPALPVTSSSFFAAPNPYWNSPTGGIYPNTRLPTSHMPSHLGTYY
Method in brief: as §1

ELF1 = ELF1 (Homo sapiens, UniProt P32519 1-619)
Method in brief: as §1

EHF = target: T5, EHF (Homo sapiens, UniProt Q9NZC4 1-300)
T5 sequence: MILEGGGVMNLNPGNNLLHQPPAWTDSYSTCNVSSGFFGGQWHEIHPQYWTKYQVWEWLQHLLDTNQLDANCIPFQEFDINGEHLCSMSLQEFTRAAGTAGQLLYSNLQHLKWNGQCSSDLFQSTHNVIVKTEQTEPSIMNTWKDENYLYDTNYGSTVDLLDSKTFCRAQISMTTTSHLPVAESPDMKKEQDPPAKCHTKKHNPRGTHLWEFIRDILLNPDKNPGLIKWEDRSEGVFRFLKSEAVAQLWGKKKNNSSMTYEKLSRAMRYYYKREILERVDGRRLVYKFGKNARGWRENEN
Method in brief: as §1

SPI1 = SPI1 (Homo sapiens, UniProt P17947 1-270)
Method in brief: as §1

SPIB = SPIB (Homo sapiens, UniProt Q01892 1-262)
Method in brief: as §1

ELK3 = target: T6, ELK3 (Homo sapiens, UniProt P41970 1-407)
T6 sequence: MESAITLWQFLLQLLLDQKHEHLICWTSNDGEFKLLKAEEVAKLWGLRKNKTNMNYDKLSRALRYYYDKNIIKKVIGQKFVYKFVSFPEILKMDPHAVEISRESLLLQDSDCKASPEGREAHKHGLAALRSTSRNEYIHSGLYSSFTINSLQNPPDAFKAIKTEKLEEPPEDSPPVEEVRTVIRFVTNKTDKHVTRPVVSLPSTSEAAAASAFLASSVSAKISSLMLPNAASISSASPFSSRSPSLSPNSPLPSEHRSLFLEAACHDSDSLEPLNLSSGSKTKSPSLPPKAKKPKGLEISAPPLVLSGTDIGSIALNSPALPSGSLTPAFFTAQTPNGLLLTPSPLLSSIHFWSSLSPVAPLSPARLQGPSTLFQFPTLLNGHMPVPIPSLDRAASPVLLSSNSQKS
Method in brief: as §1

SPIB, sequence (Q01892 whole entry): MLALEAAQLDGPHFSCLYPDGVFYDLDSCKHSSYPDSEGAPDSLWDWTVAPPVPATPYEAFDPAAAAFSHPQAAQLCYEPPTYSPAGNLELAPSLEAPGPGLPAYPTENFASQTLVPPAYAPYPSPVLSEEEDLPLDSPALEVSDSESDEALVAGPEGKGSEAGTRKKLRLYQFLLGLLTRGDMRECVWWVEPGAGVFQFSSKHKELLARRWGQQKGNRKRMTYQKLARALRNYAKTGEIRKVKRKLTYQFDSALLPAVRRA
ELF1, sequence (P32519 whole entry): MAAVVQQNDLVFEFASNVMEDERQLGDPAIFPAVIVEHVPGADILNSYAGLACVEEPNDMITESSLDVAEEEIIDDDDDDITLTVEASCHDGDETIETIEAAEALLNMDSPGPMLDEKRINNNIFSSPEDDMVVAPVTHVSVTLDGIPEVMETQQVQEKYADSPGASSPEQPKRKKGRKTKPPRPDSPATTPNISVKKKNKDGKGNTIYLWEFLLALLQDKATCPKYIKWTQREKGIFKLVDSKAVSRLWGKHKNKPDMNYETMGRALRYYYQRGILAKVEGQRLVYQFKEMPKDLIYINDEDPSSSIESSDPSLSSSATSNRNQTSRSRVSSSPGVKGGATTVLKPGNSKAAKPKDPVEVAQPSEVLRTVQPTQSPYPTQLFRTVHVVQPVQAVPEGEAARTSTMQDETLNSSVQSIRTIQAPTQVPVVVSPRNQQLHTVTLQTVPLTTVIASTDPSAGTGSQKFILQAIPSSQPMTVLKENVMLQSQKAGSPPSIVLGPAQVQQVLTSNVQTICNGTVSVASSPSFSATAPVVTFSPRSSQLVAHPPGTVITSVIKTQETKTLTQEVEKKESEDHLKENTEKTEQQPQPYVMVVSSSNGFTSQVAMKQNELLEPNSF

Sequence | binding signal (FLI1) | binding signal (ELK1) | binding signal (GABPA) | binding signal (ERG) | binding signal (ELF1) | binding signal (EHF) | binding signal (SPI1) | binding signal (SPIB) | binding signal (ELK3)
ATCACA | 1.06 fold enrichment (6-mer frequency, TF over GST control) | 1.09 fold enrichment (6-mer frequency, TF over GST control) | 1.11 fold enrichment (6-mer frequency, TF over GST control) | 1.02 fold enrichment (6-mer frequency, TF over GST control) | 1.13 fold enrichment (6-mer frequency, TF over GST control) | 1.04 fold enrichment (6-mer frequency, TF over GST control) | 1.06 fold enrichment (6-mer frequency, TF over GST control) | 1.02 fold enrichment (6-mer frequency, TF over GST control) | 1.13 fold enrichment (6-mer frequency, TF over GST control)
CCGGAC | 1.47 fold enrichment (6-mer frequency, TF over GST control) | 1.48 fold enrichment (6-mer frequency, TF over GST control) | 1.41 fold enrichment (6-mer frequency, TF over GST control) | 1.74 fold enrichment (6-mer frequency, TF over GST control) | 1.44 fold enrichment (6-mer frequency, TF over GST control) | 1.56 fold enrichment (6-mer frequency, TF over GST control) | 1.41 fold enrichment (6-mer frequency, TF over GST control) | 1.57 fold enrichment (6-mer frequency, TF over GST control) | 1.38 fold enrichment (6-mer frequency, TF over GST control)
TTTCGC | 1.11 fold enrichment (6-mer frequency, TF over GST control) | 1.12 fold enrichment (6-mer frequency, TF over GST control) | 1.06 fold enrichment (6-mer frequency, TF over GST control) | 1.02 fold enrichment (6-mer frequency, TF over GST control) | 1.13 fold enrichment (6-mer frequency, TF over GST control) | 1.2 fold enrichment (6-mer frequency, TF over GST control) | 1.13 fold enrichment (6-mer frequency, TF over GST control) | 1.2 fold enrichment (6-mer frequency, TF over GST control) | 1.14 fold enrichment (6-mer frequency, TF over GST control)
CGCTTA | 1.32 fold enrichment (6-mer frequency, TF over GST control) | 1.26 fold enrichment (6-mer frequency, TF over GST control) | 1.17 fold enrichment (6-mer frequency, TF over GST control) | 1.15 fold enrichment (6-mer frequency, TF over GST control) | 1.32 fold enrichment (6-mer frequency, TF over GST control) | 1.18 fold enrichment (6-mer frequency, TF over GST control) | 1.24 fold enrichment (6-mer frequency, TF over GST control) | 1.41 fold enrichment (6-mer frequency, TF over GST control) | 1.15 fold enrichment (6-mer frequency, TF over GST control)
AAGCTA | 1.16 fold enrichment (6-mer frequency, TF over GST control) | 1.13 fold enrichment (6-mer frequency, TF over GST control) | 1.08 fold enrichment (6-mer frequency, TF over GST control) | 1.13 fold enrichment (6-mer frequency, TF over GST control) | 1.11 fold enrichment (6-mer frequency, TF over GST control) | 1.19 fold enrichment (6-mer frequency, TF over GST control) | 1.04 fold enrichment (6-mer frequency, TF over GST control) | 1.2 fold enrichment (6-mer frequency, TF over GST control) | 1.21 fold enrichment (6-mer frequency, TF over GST control)
TACGCA | 1.18 fold enrichment (6-mer frequency, TF over GST control) | 1.2 fold enrichment (6-mer frequency, TF over GST control) | 1.11 fold enrichment (6-mer frequency, TF over GST control) | 1.15 fold enrichment (6-mer frequency, TF over GST control) | 1.2 fold enrichment (6-mer frequency, TF over GST control) | 1.26 fold enrichment (6-mer frequency, TF over GST control) | 1.12 fold enrichment (6-mer frequency, TF over GST control) | 1.1 fold enrichment (6-mer frequency, TF over GST control) | 1.25 fold enrichment (6-mer frequency, TF over GST control)
CCATAC | 1.23 fold enrichment (6-mer frequency, TF over GST control) | 1.07 fold enrichment (6-mer frequency, TF over GST control) | 1.16 fold enrichment (6-mer frequency, TF over GST control) | 1.08 fold enrichment (6-mer frequency, TF over GST control) | 1.18 fold enrichment (6-mer frequency, TF over GST control) | 1.19 fold enrichment (6-mer frequency, TF over GST control) | 1.18 fold enrichment (6-mer frequency, TF over GST control) | 1.15 fold enrichment (6-mer frequency, TF over GST control) | 1.2 fold enrichment (6-mer frequency, TF over GST control)
